From PubChem BioAssay AID651789 (National Center for Advancing Translational Sciences (NCATS), 2012)
Records with an inconclusive call do not appear. The source made the active and inactive calls. Calls follow the shape of the dose curve; as a rule, active = well fitted inhibition curve with a large enough effect; inconclusive = small, poorly fitted or top-dose-only effect; inactive = no such curve, though single readings can be large or run the other way.

Assay: Acumen qHTS Assay for Inhibitors of the mTORC1 Signaling Pathway in WT MEF Cells: Hit Validation; also: nearly all actives have a fitted effect of over 60% in size;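 as to activity change, negative = inhibition: phospho-rpS6 Ser235/236 immunofluorescence normalised to propidium iodide cell stain; percent of cells above a cutoff set by 7.5 nM rapamycin treated wells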
Details: Acumen imaging; series mostly up to 37.3 µM; activity change, negative = inhibition: at the top concentration
Procedure, shortened: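 Read-out is immunofluorescent phospho-rpS6 (Ser235/236) normalised to PI-stained cell number, reported as % active cells using a 7.5 nM rapamycin threshold. Cells: WT or Tsc2-/-, p53-/- MEFs, compound-exposed 24 h at 37C; PI count also tracks viability.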
Potency is read from the fitted curve at half-maximal effect.

Structure (SMILES) | Potency | activity change, negative = inhibition
Cc1cccc(CS(=O)(=O)c2ncc(Cl)c(C(=O)NCc3ccccc3)n2)c1 | 13.1 µM (active) | –
CC(C(=O)NCc1cccc(Br)c1)n1ncn2cccc2c1=O (stereo not given) | – | 4.58% (inactive)
CCS(=O)(=O)c1ccccc1C(=O)N(Cc1cccnc1)c1nc2cc(C)c(C)cc2s1 | – | -4.58% (inactive)
CC1=C(C(=O)OC2CCCC2)C(c2ccccc2Cl)CC(=O)N1 (stereo not given) | – | -20.9% (inactive)
CCCCC(CC)CNC(=O)c1ccc(Cn2c(=O)[nH]c3cc(OC)c(OC)cc3c2=O)cc1 (stereo not given) | 13.1 µM (active) | –
CCCC(=O)OC1=CN(Cc2ccccc2)S(=O)(=O)c2ccccc21 | 3.69 µM (active) | –
Cc1cccc(C(=O)Nc2c3c(nn2-c2ccc(Cl)cc2)CS(=O)(=O)C3)c1 | – | 32.8% (inactive)
Cc1ccc(S(=O)(=O)c2nc(-c3ccco3)oc2SC(C)c2ccccc2)cc1 (stereo not given) | – | 2.14% (inactive)
COc1cccc(-n2c(-c3ccc(C)cc3)cc3c2CC(C)(C)CC3=O)c1 | – | -25.8% (inactive)
O=C(CN1C(=O)C(c2ccc(F)cc2)=NC12CCCCCC2)Nc1ccccc1Cl | – | 6.65% (inactive)
CC1CCN(S(=O)(=O)c2ccc(C(=O)Nc3sc4c(c3C(N)=O)CC(C)(C)NC4(C)C)cc2)CC1 | 3.29 µM (active) | –
COc1cccc(-n2c(-c3ccco3)nc3c(cnn3-c3ccc(C)cc3)c2=O)c1 | – | -28.5% (inactive)
O=C(Nc1ccc(-c2cc(C(F)(F)F)nn2-c2ccccc2)cc1)c1cccc(F)c1 | – | -23.2% (inactive)
O=C(Cn1c(=O)c2cccn2c2ccccc21)NCc1ccccc1F | – | 18.4% (inactive)
COc1ccc(Cn2c(C(=O)O)c(CNCc3ccccc3F)c3ccc(OC)cc32)cc1 | – | -6.11% (inactive)
CCOc1cc(-c2nnc(SCC(=O)NCc3ccccc3)nc2-c2ccc(OC)c(OCC)c2)ccc1OC | 0.927 µM (active) | –
O=C(NCc1ccccc1)c1ccc2c(c1)N(Cc1ccccc1F)C(=O)c1ccccc1S2=O (stereo not given) | – | 20.8% (inactive)
O=C(NCCN1CCN(c2cccc(Cl)c2)CC1)Nc1ccccc1C(F)(F)F | – | 59.5% (inactive)
CC[C@H](CO)Nc1nc(NCc2ccccc2)c2ncn(C(C)C)c2n1 | – | -51.5% (inactive)
Cc1ccc(NC(=O)CSc2ccc(-c3ccccn3)nn2)cc1F | – | -2.29% (inactive)

Structure (SMILES) | Potency | activity change, negative = inhibition
Cc1cc(C)cc(C(=O)Nc2ccc(-c3nc4ncccc4o3)cc2)c1 | – | -13.1% (inactive)
Cn1nnnc1SCCCNCc1cc(Cl)ccc1OCc1ccc(F)cc1 | – | -19.3% (inactive)
Cc1cn([C@H]2C[C@H](N=[N+]=[N-])[C@@H](CO)O2)c(=O)[nH]c1=O | – | -13.6% (inactive)
CCS(=O)(=O)c1oc(-c2ccc(F)cc2)nc1S(=O)(=O)c1ccc(Br)cc1 | 4.65 µM (active) | –
CCN(CC)Cc1c(NC(=O)c2ccc(OC)cc2)sc2c1CCCC2 | – | 39.6% (inactive)
CN(C)c1ccc(Nc2nc3ccccc3n3nnnc23)cc1 | – | 46.5% (inactive)
CCC1=Nc2cc(C(=O)NC3CCCC3)ccc2Sc2ccc(Br)cc21 | 1.85 µM (active) | –
NS(=O)(=O)c1cc(C(=O)O)c(NCc2ccco2)cc1Cl | – | 18.9% (inactive)
Cc1ccc(NC(=O)CCNS(=O)(=O)c2cccc3nonc23)cc1Cl | – | -0.763% (inactive)
O=S(=O)(NCC(c1ccco1)N1CCN(c2ccc(F)cc2)CC1)c1ccccc1 (stereo not given) | – | 2.11% (inactive)
COc1ccc(CCNC(=O)CCCn2nc(C)c3sc4ccccc4c3c2=O)cc1OC | – | -1.53% (inactive)
CCOc1ccc(-c2cnc(NCc3ccc(C(F)(F)F)cc3)n2C)cc1 | – | -3.05% (inactive)
O=C(CCCn1ccc2cc(S(=O)(=O)N3CCCC3)ccc21)NCc1ccc(Cl)cc1 | – | -26.8% (inactive)
CCOc1ccc(S(=O)(=O)N(C(=O)c2ccncc2)c2ccc3oc(C)c(C(=O)OC)c3c2)cc1 | 14.7 µM (active) | –
CCN(CC)CCNC(=O)c1ccc(Cn2c(=O)c3cccn3c3cccnc32)cc1 | – | -9.16% (inactive)
Cc1nn(C(C)C(=O)NC2CCC(C)CC2)c(=O)c2c1sc1ccccc12 (stereo not given) | – | 1.53% (inactive)
COCCCNC(=O)c1ccc(CSc2nc3cccnc3n2Cc2ccc(OC)cc2)cc1 | – | -10.2% (inactive)
CCOC(=O)c1c(NC(=O)COc2ccc(OC)cc2)sc(C(=O)N(CC)CC)c1C | – | 8.8% (inactive)
COc1ccc(-c2nc(C)c(CCNC(=O)c3ccccc3Br)s2)cc1OC | – | 24.3% (inactive)
CCN1CCN(C(=O)Cn2ncc3c4ccccc4n(Cc4c(C)cc(C)cc4C)c3c2=O)CC1 | 5.21 µM (active) | –
